Measured values taken from the supplement of paper PMC6555819.

What was measured:
Test in all cases: PBM binding z-score (relative to random genomic background probes); higher = stronger binding; sequences stand for … in GC…GCGATTGACAGCGTAGAATGAAGG
[1] = system: FXR:RXRa (NR concentration 270 nM, RXRa partner concentration 90 nM)
Summary of the method: (§1)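 Custom Agilent 4×180K protein-binding microarrays carried double-stranded probes, each with a 34-nt variable region. These regions held direct-repeat seeds, single-nucleotide variants, half-site ablations and random human genomic background sequences. Ligand-free nuclear receptor dimers were incubated on the arrays for 1 h, antibodies against each partner (one per run) detected binding, and scanned fluorescence was regression-normalized. Binding z-scores take the random background probes as reference.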

[2] = system: LXRa:RXRa (NR concentration 270 nM, RXRa partner concentration 90 nM)
Summary of the method: as §1

[3] = system: LXRa homodimer (NR concentration 270 nM)
Summary of the method: as §1

[4] = system: LXRb:RXRa (NR concentration 270 nM, RXRa partner concentration 90 nM)
Summary of the method: as §1

[5] = system: LXRb homodimer (NR concentration 270 nM)
Summary of the method: as §1

[6] = system: PPARa:RXRa (NR concentration 270 nM, RXRa partner concentration 90 nM)
Summary of the method: as §1

[7] = system: PPARg:RXRa (NR concentration 180 nM, RXRa partner concentration 90 nM)
Summary of the method: as §1

[8] = system: PPARg:RXRa 270nM:90nM, anti-RXR (NR concentration 270 nM, RXRa partner concentration 90 nM)
Summary of the method: as §1

[9] = system: PPARg:RXRa 30nM:10nM, anti-RXR (NR concentration 30 nM, RXRa partner concentration 10 nM)
Summary of the method: as §1

[10] = system: PPARg:RXRa 90nM:30nM, anti-RXR (NR concentration 90 nM, RXRa partner concentration 30 nM)
Summary of the method: as §1

Sequence | PBM binding z-score [1] | PBM binding z-score [2] | PBM binding z-score [3] | PBM binding z-score [4] | PBM binding z-score [5] | PBM binding z-score [6] | PBM binding z-score [7] | PBM binding z-score [8] | PBM binding z-score [9] | PBM binding z-score [10]
CCTTACGGGTCAATGTTATAGCACGGGTGGTACG | 4.09 | 2.96 | 0.175 | 2.61 | 0.428 | 3.96 | 3 | 3.22 | 1.1 | 2.16
TCTTGTAGATCAATAGAGGTGAAGAAAGTGCGCT | 1.02 | 0.833 | -0.122 | 0.533 | -0.232 | 1.5 | 0.0312 | 1.72 | 2.84 | 2.21
GCTCACGGGTCAAAGGTTATAGCATGAATAGAAT | 7.17 | 5.69 | 0.496 | 5.67 | 0.379 | 6.85 | 9.36 | 8.27 | 6.88 | 8.29
AGTCAAAGTTCTGGACGAGGTAACGTAAAGCACG | -0.243 | -0.501 | -0.429 | -0.322 | -0.689 | 0.00286 | 0.557 | 0.0282 | -0.285 | 0.00624
GGTACAGGGTCAGCTAGAGGCCAGAGTATGGAAA | 4.99 | 2.87 | -0.106 | 2.67 | -0.0836 | 4.62 | 4.12 | 3.78 | 0.502 | 2.27
TCTAGTTGGTCAAAGTTCACACACTCGAAATGCG | 3.96 | 4.54 | 4.63 | 3.66 | 1.36 | 5.5 | 9.83 | 9.2 | 8.79 | 9.75
CCTACTGGGCTATTCAGAGGTCATTGATCATATG | 2.44 | 4.58 | 7.28 | 3.7 | 0.414 | 3.44 | 1.17 | 2.73 | 0.812 | 1.97
CGACCAAGGTCATAGGAGGTCAGTGAAGACAGAT | 7.7 | 7.58 | 4.51 | 5.89 | 0.466 | 5.7 | 6.04 | 5.91 | 2.45 | 4.68
TGAATGTGGTTATAAGATCAGGGAACGTTGCAAA | 0.123 | 0.222 | 0.268 | 0.397 | 0.612 | 0.12 | 0.237 | 0.617 | 0.803 | 1.15
GCTAGCGGGCCATTTGGGTCACTCAATGACGGGC | -0.0868 | -0.0931 | -0.975 | -0.141 | -0.972 | 1.26 | 0.395 | 0.262 | -0.653 | -0.112
CGTCCAAGGTCAATGCTAGGTCAGTGCAAGCATT | 6.7 | 5.58 | 2.83 | 4.07 | 0.975 | 4.94 | 3.6 | 4.26 | 0.996 | 3.23
ACTATTAGTTGACTTAGGGTAACCGATACGACGC | 0.985 | 1.09 | 1.21 | 0.679 | 0.748 | 0.468 | 0.907 | 0.758 | 0.442 | 0.705
ACTAGCAGGCCAAGTTTGCGTCACTCAAACAAAG | -0.42 | -0.547 | -0.38 | -0.386 | -0.402 | -0.395 | -0.346 | -0.378 | -0.74 | -0.227
CCTAGTTGGTCAAGGACACACACGCTATAGGTAC | 0.477 | 0.154 | 0.309 | 0.44 | 0.532 | 0.0552 | 1.12 | 0.49 | 0.287 | 0.489
ATCTCTTGGTAAAGTTCAGTGAAAGATCGATAGA | 1.08 | 2.09 | 1.65 | 1.6 | 1.5 | 1.69 | 1.54 | 3.02 | 1.39 | 2.65
CAGCCTAGGCCAGGGCCAGTATAGGAGGAACGTT | -0.702 | -1.16 | -0.761 | -1.14 | -1.72 | -0.754 | 0.0393 | -1.36 | -0.853 | -1.1
GCTGCTAGGGCAGGTTGGTCAGCTAACGGGTACG | -0.531 | -0.752 | -0.652 | -1.01 | -0.94 | -0.594 | -0.438 | -0.678 | -1.11 | -1.1
ATCGAAAGGTCGAAGGTGAGTATCCCCACCCGAA | 3.99 | 3.46 | 0.139 | 2.58 | 0.489 | 4.42 | 4.5 | 4.68 | 2.04 | 3.58
TTCCCAAGGTGAAGGTCGTTGATCCCTCTGTAGA | 2.26 | 2.23 | -0.0326 | 1.74 | -0.362 | 2.26 | 0.674 | 1.81 | 0.663 | 1.37
TCTGCTAGGTCAGTTCGTCAGCTAACGAGCTGCC | 0.654 | 0.387 | -0.691 | 0.0408 | 0.21 | 0.896 | 0.0243 | 1.38 | 1.37 | 1.51
TGAGTGAGGTTAAAGATCAGGGAACGTGGCGTCG | 2.78 | 2.38 | -0.367 | 1.88 | 1.13 | 4.05 | 3.48 | 4.58 | 2.61 | 3.92
CGTCCAAGGTCAAGGTCGGTGAAAGAGACTCGAA | 7.27 | 5.92 | 0.458 | 4.22 | 0.00899 | 5.85 | 5.34 | 5.83 | 2.16 | 4.39
GCTAGTTGCTCAGTAAAAGGTCACACACCGGTCG | 3.27 | 4.03 | 4.51 | 4.02 | 0.393 | 4.42 | 2.23 | 3.52 | 1.06 | 2.88
CTATCAAGGTGAACAAGGTCGTTGATTACTATTC | 1.16 | 1.14 | -0.163 | 1.54 | -0.39 | 2.47 | 1.53 | 1.51 | 0.103 | 0.808
